Values joined by “and” are separate entries in the source; they are usually repeats but may differ in a detail not shown here. Equal entries are not always repeated. This is part of a sample that, as a whole, favours compounds with a hit. Of some 83,000 tested, about 20% had one in any assay.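 In brief: 96-well plates, 48 h treatment, single concentration, percent growth endpoint.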 Active and inactive are the calls of the source. Rule for the calls: active = growth percent below 10; inactive = the rest.
What was measured:
Assay in all cases: NCI-60 one-dose screen, 48 h (100 = growth as untreated, 0 = no growth, -100 = all killed)
[1] = tested on: NCI-H23 lung
[2] = tested on: NCI-H226 lung
[3] = tested on: NCI-H322M lung; conditions: 10 µM unless noted
[4] = tested on: HOP-62 NSCLC
[5] = tested on: NCI-H460 lung
[6] = tested on: HOP-92 NSCLC
[7] = tested on: NCI-H522 lung
[8] = tested on: A549/ATCC NSCLC
[9] = tested on: 786-0 renal
[10] = tested on: COLO 205 colon
[11] = tested on: DU-145 prostate
[12] = tested on: K-562 leukemia
[13] = tested on: MALME-3M melanoma
[14] = tested on: MDA-MB-231 breast
[15] = tested on: RXF 393 renal
[16] = tested on: SF-268 CNS
[17] = tested on: SF-295 CNS
[18] = tested on: SF-539 CNS
[19] = tested on: UACC-257 melanoma
[20] = tested on: M14 melanoma

Measured: growth

CC1=CC(C)(C)NC(=S)N1c1ccc(Cl)cc1
inactive: [1]; 10 µM unless noted 101% and 99% | [2]; 10 µM unless noted 99% and 103% | [3] 98.2% | [4]; 10 µM unless noted 108% and 102% | [5]; 10 µM unless noted 101% and 112% | [6]; 10 µM unless noted 114% | [7]; 10 µM unless noted 93.7% and 92.4% | [8]; 10 µM unless noted 98% and 104% | [9]; 10 µM unless noted 99.8% and 97.7% | [10]; 10 µM unless noted 109% and 100% | [11]; 10 µM unless noted 105% and 110% | [12]; 10 µM unless noted 97.7% and 92.6% | [13]; 10 µM unless noted 99.7% | [14]; 10 µM unless noted 101% and 99.3% | [15]; 10 µM unless noted 104% and 121% | [16]; 10 µM unless noted 101% and 100% | [17]; 10 µM unless noted 101% and 111% | [18]; 10 µM unless noted 98.7% and 106% | [19]; 10 µM unless noted 98.6% and 105%

COc1ccc(Nc2nn3c(SCC(=O)c4ccc(C)cc4)nnc3s2)cc1
inactive: [1]; 10 µM unless noted 91.1% | [2]; 10 µM unless noted 84.8% | [3] 86.2% | [4]; 10 µM unless noted 90.8% | [5]; 10 µM unless noted 97.9% | [6]; 10 µM unless noted 83.4% | [7]; 10 µM unless noted 80.6% | [8]; 10 µM unless noted 96.6% | [9]; 10 µM unless noted 93.5% | [10]; 10 µM unless noted 91.8% | [11]; 10 µM unless noted 101% | [12]; 10 µM unless noted 83.5% | [13]; 10 µM unless noted 98.7% | [14]; 10 µM unless noted 91.7% | [15]; 10 µM unless noted 97.1% | [16]; 10 µM unless noted 100% | [17]; 10 µM unless noted 100% | [18]; 10 µM unless noted 107% | [19]; 10 µM unless noted 108%

CCN(Cc1ccccc1)c1ccc(/C=C2\COc3ccccc3C2=O)cc1
inactive: [1]; 10 µM 97.2% | [1]; 100 µM 37.1% | [2]; 10 µM 95.4% | [2]; 100 µM 50.9% | [3] 75.9% [100 µM] | [4]; 10 µM 89.6% | [4]; 100 µM 56.8% | [5]; 10 µM 100% | [5]; 100 µM 45.8% | [6]; 10 µM 85.9% | [6]; 100 µM 23% | [7]; 10 µM 88.5% | [8]; 10 µM 99.4% | [8]; 100 µM 47% | [9]; 10 µM 86.9% | [9]; 100 µM 54.5% | [10]; 10 µM 106% | [10]; 100 µM 38.9% | [11]; 10 µM 101% | [11]; 100 µM 47.8% | [12]; 10 µM 78.4% | [13]; 10 µM 99.1% | [13]; 100 µM 54.5% | [14]; 10 µM 101% | [14]; 100 µM 43% | [15]; 10 µM 109% | [15]; 100 µM 37.3% | [16]; 10 µM 101% | [16]; 100 µM 54.7% | [17]; 10 µM 94.4% | [17]; 100 µM 54.4% | [18]; 10 µM 97.3% | [18]; 100 µM 61.1% | [19]; 10 µM 92.6% | [19]; 100 µM 42.8% | [20]; 10 µM 97.4% | [20]; 100 µM 28.9%
active: [7]; 100 µM 2.07% | [12]; 100 µM 6.4%

COC1=CC(c2ccc[nH]2)=N/C1=C\c1[nH]c(C)c(C(=O)Oc2ccccc2)c1C
active: [1]; 10 µM unless noted -32.9% | [2]; 10 µM unless noted -39.8% | [3] -13.1% | [4]; 10 µM unless noted -22.2% | [5]; 10 µM unless noted -31.2% | [6]; 10 µM unless noted -35.4% | [7]; 10 µM unless noted -64% | [8]; 10 µM unless noted -44.1% | [9]; 10 µM unless noted -44.1% | [10]; 10 µM unless noted -81.4% | [11]; 10 µM unless noted 9.64% | [12]; 10 µM unless noted 8.48% | [13]; 10 µM unless noted -79.6% | [14]; 10 µM unless noted -69.2% | [15]; 10 µM unless noted -9.71% | [17]; 10 µM unless noted -74.9% | [18]; 10 µM unless noted -74.6% | [19]; 10 µM unless noted -54.9%
inactive: [16]; 10 µM unless noted 14.9%

C=C1C(=O)O[C@H]2[C@H]1CC/C(COC(=O)NCCCCNC(=O)OC/C1=C/CC[C@@]3(C)O[C@H]3[C@H]3OC(=O)C(=C)[C@@H]3CC1)=C\CC[C@@]1(C)O[C@@H]21
active: [6]; 10 µM unless noted -32.8% | [7]; 10 µM unless noted -61.4% | [10]; 10 µM unless noted -43.4% | [12]; 10 µM unless noted 4.14% | [13]; 10 µM unless noted -39.3% | [15]; 10 µM unless noted -30.2% | [18]; 10 µM unless noted -23.6% | [19]; 10 µM unless noted 2.94%
inactive: [1]; 10 µM unless noted 38.3% | [2]; 10 µM unless noted 53.2% | [3] 98.5% | [4]; 10 µM unless noted 73.8% | [5]; 10 µM unless noted 102% | [8]; 10 µM unless noted 94.9% | [9]; 10 µM unless noted 22.7% | [11]; 10 µM unless noted 45.8% | [14]; 10 µM unless noted 24% | [16]; 10 µM unless noted 48.7% | [17]; 10 µM unless noted 99%
